Measured values published in the supplement of paper PMC4723716.

Test system: Plasmodium falciparum NF54 gametocytes
Test: viability index relative to DMSO control (fraction); higher = less gametocyte killing
Conditions: 12.5 µM, incubation time: 72 h
In short: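 The viability index expresses each well's gametocyte particle count relative to the plate mean of solvent-only wells. Stage I–V P. falciparum NF54 gametocytes (0.50% gametocytemia, 1.25% hematocrit, 40 µl of serum-containing medium) were exposed to compound at 12.5 µM for 72 hr at 37°C under low oxygen in 384-well plates. They were stained for 20 min with 5 µl of 5 µM MitoTracker Red CMXRos, and 5 µl was then transferred into 40 µl of 500 nM dye in serum-free medium for imaging of three fields 30 min later.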

[1] = gametocyte stage: Stage I viability index
[2] = gametocyte stage: Stage II viability index
[3] = gametocyte stage: Stage III viability index
[4] = gametocyte stage: Stage IV viability index
[5] = gametocyte stage: Stage V viability index

SMILES | viability index [1] | viability index [2] | viability index [3] | viability index [4] | viability index [5]
O=C1CC(O)(C(F)(F)C(F)(F)F)Oc2ccccc21 (stereo not given) | 1.22 | 0.957 | 1.2 | 1.19 | 0.813
CCCCNCC(O)(c1ccc(Cl)cc1)c1ccc(Cl)cc1 | 0.00663 | 0.0541 | 0.364 | 0.422 | 0.396
C=C(C)CCC(C)N1CCC(N2CCC(C(=O)NCCc3ccccc3)CC2)CC1 (stereo not given) | 0.538 | 0.665 | 0.948 | 0.845 | 0.758
CC(=O)c1sc(NC(=O)Nc2ccc(C)cc2C)nc1C | 0.271 | 0.455 | 0.673 | 0.801 | 0.714
Oc1ccccc1CN1CCN(C(c2ccccc2)c2ccccc2)CC1 | 0.0221 | 0.102 | 0.437 | 0.535 | 0.615
CCOc1ccc2nc(C)cc(Nc3ccc(N(C)C)cc3)c2c1 | 0.157 | 0.571 | 0.868 | 0.943 | 0.857
O=C(Nc1ccc(-c2nc3cc4ccccc4cc3[nH]2)cc1)c1cccc(Br)c1 | 0.028 | 0.421 | 0.851 | 0.873 | 0.909
C[n+]1c2ccccc2nc2ccc(NCCO)cc21 | 0.0398 | 0.302 | 0.595 | 0.824 | 1.03
CCc1ccc(Nc2cc(C)c3ccc(O)cc3n2)cc1 | 0.238 | 0.256 | 0.706 | 0.827 | 0.945
CCCn1c(=N)c(C(=O)NC2CCCCC2)cc2c(=O)n3cccc(C)c3nc21 | 0.45 | 0.612 | 1.06 | 0.981 | 0.805
COc1ccccc1C(=O)ON=C(N)Cc1cccc2ccccc12 | 0.0446 | 0.121 | 0.299 | 0.373 | 0.195
CCOc1ccc(-c2nonc2NC(=O)c2cccc(C)c2)cc1OCC | 0.0619 | 0.0773 | 0.0679 | 0.222 | 0.626
CC(C)OCc1cc(CN2CCN(c3cccc(Cl)c3)CC2)c(O)c2ncccc12 | 0.00331 | 0.0328 | 0.0297 | 0.0243 | 0.011
Cc1c(C)n(Cc2ccc(F)cc2)c2ccc(C(=O)NCc3ccco3)cc12 | 0.478 | 0.756 | 0.932 | 0.827 | 1
CCOc1ccc(CCNC(=O)c2cccs2)cc1OCC | 1.14 | 0.896 | 1.1 | 0.884 | 0.593
Cc1ccccc1OCCSc1nc2ccc(NC(=O)c3cccs3)cc2s1 | 1.13 | 0.918 | 1.08 | 0.927 | 1.27
COc1ccc(-c2nc(NC(=O)CS(=O)(=O)c3ccc(F)cc3)sc2C)cc1 | 0.307 | 0.564 | 1.11 | 0.888 | 0.978
CCN(CC)CCNc1ncnc2c1[nH]c1ccc(Cl)cc12 | 0.0354 | 0.373 | 0.818 | 0.763 | 0.451
c1ccc2cc3c(Nc4ccc(N5CCOCC5)cc4)ccnc3cc2c1 | 0.0685 | 0.499 | 0.779 | 1.02 | 1.19
COc1ccc(C(=O)Nc2ccc(Cl)cc2C(=O)Nc2ccncc2)cc1 | 0.0232 | 0.557 | 0.915 | 0.763 | 0.692
O=C(NC1CCN(Cc2ccccc2)CC1)c1cc(-c2ccncc2)nc2ccc(Cl)cc12 | 0.601 | 0.662 | 1.08 | 0.994 | 0.791

SMILES | viability index [1] | viability index [2] | viability index [3] | viability index [4] | viability index [5]
CCN1CCN(c2c(C(=O)c3ccccc3)cnc3cc(OC)c(OC)cc23)CC1 | 1.03 | 0.988 | 1.22 | 1 | 0.909
CC(O)(c1ccc(Cl)cc1)C(CN1CCCCC1)c1ccccc1 (stereo not given) | 0.115 | 0.32 | 0.809 | 0.818 | 0.802
O=C(NC1CCN(Cc2ccccc2)CC1)c1cc2nc(-c3ccc(Cl)s3)cc(C(F)(F)F)n2n1 | 0.0778 | 0.366 | 0.843 | 0.883 | 1.01
COc1ccc2nc(N)nc(C)c2c1 | 0.353 | 0.614 | 0.685 | 0.959 | 1.04
CC(C)(C)c1ccc(C2CC3=Nc4ccccc4N(C(=O)c4ccccc4Cl)C(c4ccc(F)cc4)C3=C(O)C2)cc1 (stereo not given) | 0.278 | 0.223 | 0.472 | 0.503 | 0.429
c1ccc2c(NCCc3c[nH]c4ccccc34)c3ccccc3nc2c1 | 0.145 | 0.22 | 0.609 | 0.687 | 0.675
COc1cc(-c2nc(-c3ccccc3)c(-c3ccccc3)[nH]2)cc(OC)c1O | 0.0446 | 0.247 | 0.358 | 0.532 | 0.221
COc1ccc(C(=O)C2CC2c2ccc(Cl)cc2)cc1 (stereo not given) | 1.01 | 0.968 | 1.03 | 0.93 | 0.558
O=C(Nc1ccc(-c2nc3cc(NC(=O)c4ccc(Cl)cc4)ccc3[nH]2)cc1)c1ccc(Cl)cc1 | 0.0481 | 0.00583 | 0.0176 | 0.00316 | 0
CCC(c1ccccc1)c1nn2c(-c3cccs3)nnc2s1 (stereo not given) | 1.04 | 0.992 | 1.07 | 0.875 | 0.725
Cc1cc(NC(=O)c2ccc(-c3ccccc3)cc2)no1 | 0.759 | 0.877 | 0.901 | 0.836 | 0.681
CCN1CCN(c2cc(C)c3cc(NC(=O)c4ccc(OC)c(OC)c4)ccc3n2)CC1 | 0.33 | 0.677 | 1.04 | 0.818 | 0.901
COc1cccc(C(=O)NC(c2ccc(C)cc2)c2cc(Cl)c3cccnc3c2O)c1 (stereo not given) | 0.116 | 0.0583 | 0.0814 | 0.247 | 0.039
COc1cc(C(=O)Nc2nc3c(cc4c5c(cccc53)CC4)s2)cc(OC)c1OC | 0.18 | 0.5 | 1.04 | 0.775 | 0.818
O=C(Nc1ccc(Cl)cc1C(=O)Nc1ccncc1)c1ccc(Cl)cc1Cl | 0.139 | 0.589 | 0.935 | 0.927 | 0.637
CCCCCCc1cc2cc(-c3nc4ccccc4[nH]3)c(=Nc3ccccc3C)oc2cc1O | 0.0472 | 0.138 | 0.501 | 0.601 | 0.506
COc1ccc(-c2cn3c(C(=O)Nc4ccccc4Cl)c(-c4ccccc4)c4c3n2CCCC4)cc1 | 0.673 | 0.531 | 0.719 | 0.794 | 0.779
CC(C)(C)c1ccc(O)c(CNC2CCCCC2)c1 | 0.256 | 0.329 | 0.482 | 0.571 | 0.462
COc1cc(OC)c(N(C)C(=O)c2cc3c(s2)-c2ccccc2S(=O)(=O)C3)cc1Cl | 0.00884 | 0.00676 | 0.0212 | 0.131 | 0.022
CCCc1c(C)nc2ccc(Br)cc2c1O | 0.777 | 0.706 | 0.893 | 0.965 | 0.753
O=C(NC1CCCCC1)C(c1cccs1)N(CCc1ccccc1)C(=O)c1ccco1 (stereo not given) | 0.98 | 0.838 | 1 | 1.04 | 0.961

SMILES | viability index [1] | viability index [2] | viability index [3] | viability index [4] | viability index [5]
Cc1ccc(OCCCCCCNCCO)c(C)c1 | 1.13 | 1.04 | 1.05 | 0.934 | 0.909
CCOc1c(Cl)cc(CNCC(O)c2ccccc2)cc1OC (stereo not given) | 0.231 | 0.272 | 0.793 | 0.918 | 0.714
COc1ccc2nc(C)cc(Nc3ccccc3O)c2c1 | 0.139 | 0.625 | 1.04 | 1.09 | 0.912
Oc1ccccc1CN1CCC2(CCCN(Cc3ccccc3F)C2)C1 (stereo not given) | 0.0166 | 0.161 | 0.509 | 0.657 | 1.07
O=C(Nc1nc(-c2ccccn2)cs1)c1ccccc1Br | 0.0807 | 0.13 | 0.147 | 0.158 | 0.0989
CCOc1c(Br)cc(C2C(C(=O)OC)=CN(C)C=C2C(=O)OC)cc1OC | 0.344 | 0.243 | 0.353 | 0.38 | 0.649
COc1ccc2c(=O)cc(C(Cl)(Cl)Cl)oc2c1 | 0.0166 | 0.146 | 0.512 | 0.623 | 0.56
CCOC(=O)C1=C(C)N=c2sc(=Cc3ccccc3O)c(=O)n2C1c1ccc(OC)c2ccccc12 (stereo not given) | 0.0358 | 0.06 | 0.197 | 0.468 | 0.481
CN1CCN(c2ccc(Nc3c4ccccc4nc4ccccc34)cc2)CC1 | 0.0453 | 0.0029 | 0.0523 | 0.146 | 0.121
Cc1cc(NC(=O)c2cccc(C(F)(F)F)c2)n(-c2nc(-c3ccc4c(c3)OCO4)cs2)n1 | 1.26 | 0.943 | 1.1 | 0.951 | 0.956
Nc1ccn(C2O[C@H](CO)[C@@H](O)[C@H]2O)c(=O)n1 (stereo not given in full) | 0.976 | 1.14 | 0.955 | 1.07 | 1.1
CC(C)(C)CC(C)(C)NCC(O)COc1ccc(Cl)cc1Cl (stereo not given) | 0.0309 | 0.0309 | 0.0665 | 0.188 | 0.11
CN1CCN(c2nc(Nc3ccc(O)cc3)nc3ccccc23)CC1 | 0.0262 | 0.247 | 0.796 | 0.927 | 0.74
CCCCCn1c(=N)n(CC(O)COc2cccc(C)c2)c2ccccc21 (stereo not given) | 0.0988 | 0.0949 | 0.32 | 0.459 | 0.221
Brc1ccc(Nc2nc3ccccc3nc2Nc2ccc(Br)cc2)cc1 | 0.0192 | 0.00916 | 0.0204 | 0.0222 | 0.104
CC(C)(C)CC(C)(C)NCC(O)COc1ccc2c(c1)CCC2 (stereo not given) | 0.221 | 0.273 | 0.615 | 0.666 | 0.462
CC(=O)Nc1nnc(SCc2c(C)cc(C(C)(C)C)cc2C)s1 | 0.854 | 0.701 | 0.894 | 0.793 | 0.912
COc1ccc2nc(C)cc(Nc3ccc(Cl)cc3)c2c1 | 0.243 | 0.525 | 0.994 | 1.05 | 0.692
COc1cccc(Nc2nc(NCCO)c3ccccc3n2)c1 | 0.134 | 0.581 | 0.728 | 0.854 | 0.538
Cc1cc(NC(=O)C2c3ccccc3C(=O)N(CC(C)C)C2c2cccs2)no1 (stereo not given) | 0.0387 | 0.0193 | 0.0636 | 0.188 | 0.0879
